The values that follow come from PubChem BioAssay (NCI).

This is part of a sample that, as a whole, favours compounds with a hit. Of some 83,000 tested, about 20% had one in any assay.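 The endpoint reported here, percent growth, reads 100 for growth as untreated, 0 for no net growth and -100 for all cells dead.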 Values without a mark were called inactive. Calls of active or inactive are those of the source.

This assay relates to HL-60(TB) leukemia. Briefly: NCI-60 one-dose screen, 48 h (100 = growth as untreated, 0 = no growth, -100 = all killed). Particulars: 10 µM unless noted. How it is done: Growth inhibition of the HL-60(TB) human tumor cell line is measured as a screen for anti-cancer activity. Cells are grown in 96 well plates and exposed to the test compound for 48 hours. Compounds are tested at a single concentration, which is 10^-5 M for most compounds. The reported endpoint is percent growth (GI% or GIPRCNT), where numbers from 0 - 100% represent growth inhibition, and numbers from -100% - 0 represent cell death. For example, a value of 40 represents 60% growth inhibition. A value of 0 means no net growth occurred over the course of the experiment. A value of -40 indicates 40% of cells at the beginning of the experiment died by the end of the experiment. A value of -100 means all cells are dead at the end of the experiment.
NCI-60 Human Tumor Cell Lines Screen was performed using the standard one-dose NCI protocol, which is described in more detail at https://dtp.cancer.gov/discovery_development/nci-60/default.htm.
Compounds with GIPRCNT values below 10 were considered active. Activity score was based on GIPRCNT using the following formula: […]
Score is 0 for GIPRCNT values of 100 or above, 50 for GIPRCNT values of 0, and 100 for GIPRCNT values of -100.
In the case of `COc1ccc(-n2c(SCC(=O)NNS(=O)(=O)c3ccccc3)nc3ccc(Cl)cc3c2=O)cc1`, the growth was 107%.
Regarding `Clc1cccc(-c2ccc(OCCCN3CCN(c4ccncc4)CC3)cc2)c1`, the growth is -53.9% (active).
On to `O=C1Nc2cc(-c3ccc(NC(=O)c4cccc([N+](=O)[O-])c4)cc3)ccc2/C1=C/c1ccc[nH]1`, for which the growth is 106%.
On to `COC(=O)c1ccc(-c2c(-c3ccccc3)c(F)c3oc(C(=O)OC)c(N)c3c2-c2ccccc2)cc1`, for which the growth was 105%.
Then `COc1ccc(CN2[C@@H](C(=O)NCc3ccc(C(=O)NO)cc3)Cc3c([nH]c4ccccc34)[C@@H]2C2CC2)cc1`, with -8.06% (active).
As to `COc1c(F)ccc(C(=O)Nc2ccc3nc(NC(=O)C4CCCN(S(=O)(=O)c5ccc(Cl)cc5)C4)sc3c2)c1F` (stereo not given), the growth was 83.4%.
Then `O=C(Cc1c(-c2cccc([N+](=O)[O-])c2)n(-c2ncnc3c2c(-c2ccccc2)c(-c2ccccc2)n3Cc2ccccc2)[nH]c1=O)c1ccc(Cl)c(Cl)c1`, with 11.6%; and `CC1CC(c2ccc(N(C)C)cc2)=NN1c1nc(O)c(C2=c3cc(Br)ccc3=NC2=O)s1` (stereo not given), with 68.7%; and `COc1cc2cc(C(=O)N3C[C@@H](CCl)c4c3cc(OC(=O)N(CCC(=O)N3CCN(C)CC3)[C@H]3CCSSC3)c3ccccc43)[nH]c2c(OC)c1OC`, with -34.5% (active).
Regarding `Fc1cccc(CNc2nc(SCCN3CCOCC3)nc3c2cnn3CC(Cl)c2ccc(Br)cc2)c1` (stereo not given), the growth was -23.6% (active).
Then `C=C(c1ccc(OC)c(N)c1)c1cc(C)nc2ccccc12`, with -22.8% (active); and `CCC(=O)c1cc(C(=O)OC)c2ccc3c4ccccc4ccc3n12`, with 103%.
In the case of `COc1ccc(C(=O)c2c(N)c(C#N)cn2-c2ccc([N+](=O)[O-])cc2)cc1`, the growth is 97.5%.
On to `COC[C@@H](CC(C)C)N=C1NC(=O)/C(=C/c2ccc3ncsc3c2)N1`, for which the growth is 1.21% (active).
Then `CCC[Se]C(=O)c1ccc(C(=O)[Se]CCC)s1`, with -26.7% (active).
Regarding `CC[C@]12C=CCN3CC[C@@]4(c5ccc(OC)cc5N(C)[C@H]4[C@@](O)(C(=O)OC)[C@@H]1OC(=O)CCC[P+](c1ccc(F)cc1)(c1ccc(F)cc1)c1ccc(F)cc1)[C@@H]32`, the growth was -22.9% (active).
On to `N/C(=N\c1nc2ccccc2s1)NC(=O)Nc1ccccc1[N+](=O)[O-]`, for which the growth is -11.1% (active).
For `CN1CCN(C(=O)Oc2cc3c(c4ccccc24)[C@H](CCl)CN3C(=O)c2cc3cc(OCCCN4CCC4)ccc3[nH]2)[C@@H]2CSSC[C@H]21`, the growth was -25.8% (active).
Next, `Cn1cc(-c2cc(N)n3nc(-c4c[nH]c5ccc(F)cc45)cc3n2)c2cccnc21`: -54% (active).
As to `COc1ccc(Cc2nn(CC(=O)N/N=C/c3ccc(F)cc3)c(=O)c3c(C)noc23)cc1`, the growth was 78.2%.
As for `CN1CCN(CCS(=O)(=O)Nc2cc(-c3ccc4ncnc(Nc5ccc(F)c(Cl)c5)c4c3)cnc2Cl)CC1`, the growth was 19.2%.
Next, `COc1ccc(-c2nc3ccccc3n2CC(=O)N=Nc2c(O)[nH]c3ccc(OC)cc23)cc1`: 37.6%.
Next, `Cc1ccc(C(=O)NN2C(=O)/C(=C/C=C/c3ccc([N+](=O)[O-])o3)SC2=S)cc1`: 2.23% (active).
For `COc1ccc(-c2nc(SCC(C)C)nc(NCCc3c[nH]c4ccccc34)c2C#N)cc1`, the growth was 63.2%.
On to `O=C1CC(c2ccc(I)cc2)OC2C=Cc3ccccc3C12` (stereo not given), for which the growth is 89%.
Take `O=C1Nc2ccc(Cl)cc2/C1=C/c1cccc(OCc2ccccn2)c1`: the growth is -25% (active).
`CC1(c2ccccc2)NC(=O)N(CC(=O)Nc2ccc(C(=O)/C=C/C=C/c3ccccc3)cc2)C1=O` (stereo not given): the growth is 36.8%.
`CCOC(=O)/C(F)=C/C1CC1CCc1ccc(OCC)cc1` (stereo not given): the growth is 101%.
With `CC(C)C[C@H](NC(=O)CNC(=O)C[C@H]1O[C@@H]2OC3(C)CC[C@H]4[C@H](C)CC[C@@H]([C@H]1C)[C@@]24OO3)B(O)O`, the growth was 0.92% (active).
Next, `Cn1cc(-c2nnc(N)nc2-c2c[nH]c3ccc(Br)cc23)c2cc(Br)cnc21`: 29.8%; `CCCCCCCCc1ccc(C(=O)Nc2ccc(C)cc2C(=O)O)cc1C`: 102%.
With `O=C1Nc2ccccc2/C1=C/C(=O)c1cc2ccccc2oc1=O`, the growth was 102%.
Take `Cn1cc(-c2cc(N)n3nc(-c4c[nH]c5ccc(Cl)cc45)cc3n2)c2cc(Br)cnc21`: the growth was -60.4% (active).
In the case of `Clc1ccc(-c2nc3ccc(-c4nnc(SCc5ccccc5)o4)cc3[nH]2)cc1`, the growth was 51.8%.
Then `CC(=O)OCC1OC(OC2C(COC(C)=O)OC(n3cc(COc4ccc5ccc(=O)oc5c4)nn3)C(OC(C)=O)C2OC(C)=O)C(OC(C)=O)C(OC(C)=O)C1OC(C)=O` (stereo not given), with 103%; and `O=c1cc(-c2ccccc2)oc2cc(OCCCC[P+](c3ccccc3)(c3ccccc3)c3ccccc3)cc(O)c12`, with -51.5% (active); and `CC(=O)OC[C@@]1(C)C2CC[C@]3(C)C(CC=C4C5CC(C)(C)CC[C@]5(C(=O)Nc5ccccc5)CC[C@]43C)[C@@]2(C)C[C@@H](OC(C)=O)[C@@H]1OC(C)=O` (stereo not given in full), with 22.6%.
As to `O=C(c1ccc(Cl)cc1)C1[C@H](c2ccccc2Cl)[C@@H](c2ccccc2)NC12C(=O)Nc1ccc(Cl)cc12` (stereo not given in full), the growth was -39.9% (active).
With `O=C(N/N=C/c1ccc(Cl)cc1)c1ccc(OCc2nc3ccc(Cl)cc3[nH]2)cc1`, the growth is 81.7%.
Then `CCOC(=O)C1=C(N)N(c2ccccc2)C2=C(C(=O)CC(C)(C)C2)C1c1ccccc1Cl` (stereo not given), with -23% (active).
